Legend:
Assay in all cases: DAPPL (digital affinity profiling via proximity ligation, sequencing); 10 mM Tris-HCl pH 7.5, 50 mM NaCl, 1 mM DTT, 4% glycerol, room temperature, 30 min; GST-TFs on glutathione beads, 16-mer random dsDNA library, 0.1% formaldehyde crosslink after washing; high values mean tight binding
Conditions in all cases: protein: recombinant; tags: N-terminal GST; dsDNA, one strand shown
ELK4 = target: T1, ELK4 (Homo sapiens, UniProt P28324-2 1-405)
T1 sequence: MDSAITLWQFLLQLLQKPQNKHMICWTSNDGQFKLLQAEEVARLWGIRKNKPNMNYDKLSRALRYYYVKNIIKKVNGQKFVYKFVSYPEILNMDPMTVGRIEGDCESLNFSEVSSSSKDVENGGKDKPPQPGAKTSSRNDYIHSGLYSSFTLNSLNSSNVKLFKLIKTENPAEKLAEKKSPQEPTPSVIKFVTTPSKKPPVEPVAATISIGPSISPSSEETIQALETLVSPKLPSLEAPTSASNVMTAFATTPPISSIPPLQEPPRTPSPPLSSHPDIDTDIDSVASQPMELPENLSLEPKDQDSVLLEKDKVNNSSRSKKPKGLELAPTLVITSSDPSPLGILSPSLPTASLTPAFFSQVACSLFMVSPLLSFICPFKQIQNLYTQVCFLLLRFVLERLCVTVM
Outline: (§1)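 Human transcription factors fused to GST were expressed in yeast, captured on glutathione beads, given DNA barcodes and pooled with a GST-only negative control. Pools were incubated with 200 nmole of a 16-mer random double-stranded DNA library in Tris/NaCl/DTT/glycerol buffer at room temperature for 30 min. They were then washed, crosslinked with 0.1% formaldehyde, proximity-ligated (BsaI/T4 ligase, 1 h, 37 °C), PCR-amplified and sequenced on an Illumina NextSeq500. Binding signal is each 6-mer's read frequency for a factor divided by its frequency for the GST control.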

ELF3 = target: T2, ELF3 (Homo sapiens, UniProt P78545 1-371)
T2 sequence: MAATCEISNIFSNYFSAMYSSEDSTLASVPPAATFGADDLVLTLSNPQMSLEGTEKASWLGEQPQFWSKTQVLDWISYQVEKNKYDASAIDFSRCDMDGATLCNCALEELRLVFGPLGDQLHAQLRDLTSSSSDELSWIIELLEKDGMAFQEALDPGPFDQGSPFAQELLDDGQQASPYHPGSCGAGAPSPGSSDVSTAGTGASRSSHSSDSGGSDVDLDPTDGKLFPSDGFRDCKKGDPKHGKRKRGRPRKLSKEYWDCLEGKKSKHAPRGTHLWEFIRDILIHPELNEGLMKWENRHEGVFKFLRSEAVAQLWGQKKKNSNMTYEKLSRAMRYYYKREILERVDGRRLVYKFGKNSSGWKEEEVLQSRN
Outline: as §1

ETV1 = ETV1 (Homo sapiens, UniProt P50549 1-477)
Sequence of ETV1 (P50549 whole entry): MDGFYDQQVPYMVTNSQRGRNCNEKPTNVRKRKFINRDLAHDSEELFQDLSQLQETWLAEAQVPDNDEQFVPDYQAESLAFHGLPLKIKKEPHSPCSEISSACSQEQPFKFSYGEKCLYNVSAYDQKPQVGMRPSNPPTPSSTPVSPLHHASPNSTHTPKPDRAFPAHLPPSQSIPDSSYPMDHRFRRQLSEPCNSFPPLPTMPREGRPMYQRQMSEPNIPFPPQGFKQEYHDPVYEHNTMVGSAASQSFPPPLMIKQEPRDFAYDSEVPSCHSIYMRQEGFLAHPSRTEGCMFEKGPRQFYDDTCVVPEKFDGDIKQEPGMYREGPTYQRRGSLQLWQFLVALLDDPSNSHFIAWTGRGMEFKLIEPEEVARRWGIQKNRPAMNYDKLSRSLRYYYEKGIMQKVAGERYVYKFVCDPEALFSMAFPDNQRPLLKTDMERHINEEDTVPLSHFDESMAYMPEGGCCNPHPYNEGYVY
Outline: as §1

ERF = target: T3, ERF (Homo sapiens, UniProt P50548 1-548)
T3 sequence: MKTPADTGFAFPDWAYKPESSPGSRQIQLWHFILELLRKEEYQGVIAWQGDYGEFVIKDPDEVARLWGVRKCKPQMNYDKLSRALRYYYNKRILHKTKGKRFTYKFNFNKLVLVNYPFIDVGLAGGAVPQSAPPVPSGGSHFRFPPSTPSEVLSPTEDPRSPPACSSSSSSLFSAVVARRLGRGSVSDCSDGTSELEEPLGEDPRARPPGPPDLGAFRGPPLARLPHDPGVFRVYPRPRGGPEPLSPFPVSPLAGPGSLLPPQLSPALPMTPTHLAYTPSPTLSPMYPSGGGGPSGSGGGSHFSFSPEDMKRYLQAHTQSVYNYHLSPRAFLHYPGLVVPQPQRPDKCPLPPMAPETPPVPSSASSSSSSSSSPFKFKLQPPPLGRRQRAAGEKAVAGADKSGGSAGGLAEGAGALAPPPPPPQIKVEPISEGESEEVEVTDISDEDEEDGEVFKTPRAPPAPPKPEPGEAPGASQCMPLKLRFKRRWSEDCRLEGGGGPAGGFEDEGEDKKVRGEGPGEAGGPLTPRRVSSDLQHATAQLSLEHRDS
Outline: as §1

ETV3L = target: T4, ETV3L (Homo sapiens, UniProt Q6ZN32 1-361)
T4 sequence: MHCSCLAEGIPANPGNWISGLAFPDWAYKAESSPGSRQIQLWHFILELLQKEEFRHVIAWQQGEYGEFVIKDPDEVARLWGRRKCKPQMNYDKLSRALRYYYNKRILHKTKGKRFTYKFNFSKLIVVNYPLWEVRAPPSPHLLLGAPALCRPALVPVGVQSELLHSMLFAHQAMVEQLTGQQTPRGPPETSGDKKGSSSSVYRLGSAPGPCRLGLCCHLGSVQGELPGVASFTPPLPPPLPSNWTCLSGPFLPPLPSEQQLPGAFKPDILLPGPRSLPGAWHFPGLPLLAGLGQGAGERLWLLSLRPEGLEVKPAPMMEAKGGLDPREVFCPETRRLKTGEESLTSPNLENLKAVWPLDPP
Outline: as §1

ETS2 = target: T5, ETS2 (Homo sapiens, UniProt P15036 1-469)
T5 sequence: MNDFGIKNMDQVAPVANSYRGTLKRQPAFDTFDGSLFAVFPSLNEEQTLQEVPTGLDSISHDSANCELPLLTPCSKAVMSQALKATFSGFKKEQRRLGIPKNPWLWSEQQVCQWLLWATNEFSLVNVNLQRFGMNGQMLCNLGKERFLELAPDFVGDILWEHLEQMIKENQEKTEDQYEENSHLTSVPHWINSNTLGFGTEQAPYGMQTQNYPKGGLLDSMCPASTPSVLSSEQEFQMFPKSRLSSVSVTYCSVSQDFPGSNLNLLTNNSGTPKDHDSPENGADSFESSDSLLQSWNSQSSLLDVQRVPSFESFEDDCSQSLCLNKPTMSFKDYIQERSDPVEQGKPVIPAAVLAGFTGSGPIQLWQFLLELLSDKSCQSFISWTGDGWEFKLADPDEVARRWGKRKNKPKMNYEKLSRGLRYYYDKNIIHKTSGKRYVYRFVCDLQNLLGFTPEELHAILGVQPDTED
Outline: as §1

SPDEF = target: T6, SPDEF (Homo sapiens, UniProt O95238 1-335)
T6 sequence: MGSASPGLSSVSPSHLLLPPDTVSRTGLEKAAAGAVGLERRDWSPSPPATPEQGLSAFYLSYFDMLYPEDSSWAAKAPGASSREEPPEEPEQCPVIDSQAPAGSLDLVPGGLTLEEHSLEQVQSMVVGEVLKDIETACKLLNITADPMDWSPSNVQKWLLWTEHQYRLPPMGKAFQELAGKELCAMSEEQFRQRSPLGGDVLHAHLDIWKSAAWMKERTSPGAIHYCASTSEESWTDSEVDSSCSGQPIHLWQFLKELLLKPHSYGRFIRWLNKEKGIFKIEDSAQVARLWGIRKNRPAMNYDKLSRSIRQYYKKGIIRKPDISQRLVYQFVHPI
Outline: as §1

ETV7 = target: T7, ETV7 (Homo sapiens, UniProt Q9Y603 1-341)
T7 sequence: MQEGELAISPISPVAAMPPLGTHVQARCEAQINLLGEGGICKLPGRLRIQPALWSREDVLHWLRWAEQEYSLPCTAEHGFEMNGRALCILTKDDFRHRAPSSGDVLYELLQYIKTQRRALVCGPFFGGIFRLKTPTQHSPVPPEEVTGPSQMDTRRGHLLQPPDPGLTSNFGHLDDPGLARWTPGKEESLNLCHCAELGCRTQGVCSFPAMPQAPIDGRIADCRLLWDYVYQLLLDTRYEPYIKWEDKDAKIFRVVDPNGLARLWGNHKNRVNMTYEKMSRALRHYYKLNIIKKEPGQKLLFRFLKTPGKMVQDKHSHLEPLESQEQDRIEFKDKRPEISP
Outline: as §1

ETV3 = target: T8, ETV3 (Homo sapiens, UniProt P41162-2 1-143)
T8 sequence: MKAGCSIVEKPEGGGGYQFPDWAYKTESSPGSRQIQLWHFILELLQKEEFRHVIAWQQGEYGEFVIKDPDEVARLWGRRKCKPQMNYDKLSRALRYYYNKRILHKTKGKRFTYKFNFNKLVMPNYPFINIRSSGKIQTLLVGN
Outline: as §1

ETV6 = ETV6 (Homo sapiens, UniProt P41212 1-452)
Sequence of ETV6 (P41212 whole entry): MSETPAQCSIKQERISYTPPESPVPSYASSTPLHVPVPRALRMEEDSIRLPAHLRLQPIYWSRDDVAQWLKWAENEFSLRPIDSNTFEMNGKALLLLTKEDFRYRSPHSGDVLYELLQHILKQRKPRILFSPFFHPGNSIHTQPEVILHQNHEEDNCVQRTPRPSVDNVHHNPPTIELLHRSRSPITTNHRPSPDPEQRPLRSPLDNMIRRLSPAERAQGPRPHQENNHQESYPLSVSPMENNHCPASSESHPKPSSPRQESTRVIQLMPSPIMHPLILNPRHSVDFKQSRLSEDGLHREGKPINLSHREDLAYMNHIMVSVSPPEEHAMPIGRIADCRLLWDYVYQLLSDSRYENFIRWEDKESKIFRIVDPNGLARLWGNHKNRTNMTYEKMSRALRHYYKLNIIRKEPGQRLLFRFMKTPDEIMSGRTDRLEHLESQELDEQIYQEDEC
Outline: as §1

CAAACA
binding signal (ELK4): 1.13 fold enrichment (6-mer frequency, TF over GST control)
binding signal (ELF3): 1.21 fold enrichment (6-mer frequency, TF over GST control)
binding signal (ETV1): 1.09 fold enrichment (6-mer frequency, TF over GST control)
binding signal (ERF): 1.08 fold enrichment (6-mer frequency, TF over GST control)
binding signal (ETV3L): 1.12 fold enrichment (6-mer frequency, TF over GST control)
binding signal (ETS2): 1.16 fold enrichment (6-mer frequency, TF over GST control)
binding signal (SPDEF): 1.12 fold enrichment (6-mer frequency, TF over GST control)
binding signal (ETV7): 1.07 fold enrichment (6-mer frequency, TF over GST control)
binding signal (ETV3): 1.13 fold enrichment (6-mer frequency, TF over GST control)
binding signal (ETV6): 1.1 fold enrichment (6-mer frequency, TF over GST control)

From publication PMC7862700, “An all-to-all approach to the identification of sequence-specific readers for epigenetic DNA modifications on cytosine”
